# Source: publication PMC5540273 (PLoS ONE, 2017)
# How the values were obtained:
# Conditions in all cases: concentration: 1 μM, replicates: in singlicate; n = 1
# [1] = tested on: BUB1
# [2] = tested on: CAMK1B
# [3] = tested on: CAMK1D
# [4] = tested on: CAMK1G
# [5] = tested on: CAMK1
# [6] = tested on: CAMK2A
# [7] = tested on: CAMK2B
# [8] = tested on: CAMK2D
# [9] = tested on: CAMK2G
# [10] = tested on: CAMK4
# [11] = tested on: CAMKK1
# [12] = tested on: CAMKK2
# [13] = tested on: CASK
# [14] = tested on: T1, CDC2L1
# T1 construct: gene CDK11B
# [15] = tested on: CDC2L2
# [16] = tested on: T2, CDC2L5
# T2 construct: gene CDK13
# [17] = tested on: T3, CDK11
# T3 construct: gene CDK19
# [18] = tested on: CDK2
# [19] = tested on: CDK3
# [20] = tested on: CDK4-cyclinD1
# 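Further: KINOMEscan kinase panel screen.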
Structure (SMILES),%Inh [1] [%],%Inh [2] [%],%Inh [3] [%],%Inh [4] [%],%Inh [5] [%],%Inh [6] [%],%Inh [7] [%],%Inh [8] [%],%Inh [9] [%],%Inh [10] [%],%Inh [11] [%],%Inh [12] [%],%Inh [13] [%],%Inh [14] [%],%Inh [15] [%],%Inh [16] [%],%Inh [17] [%],%Inh [18] [%],%Inh [19] [%],%Inh [20] [%]
Nc1nccc(-c2c(-c3ccc(F)cc3)ncn2C2CCN(CC(F)(F)F)CC2)n1 [SB-236560],49,80,0,2,0,0,0,0,93.3,11,13,88,0,0,0,43,17,0,11,49
O=C1NC(=O)C(N2CCc3ccccc32)=C1c1cccc(Cl)c1 [SB-408010],0,0,17,0,24,0,0,10,0,1,7,0,0,0,5,0,0,0,0,0
Cn1ccc2ncnc(Oc3ccc(NC(=O)Nc4ccncc4)c(Cl)c3)c21,11,0,0,0,0,0,0,0,0,7,0,2,0,0,0,25,0,0,0,0
CCc1ccnc(/C=C/c2n[nH]c3cc(Sc4ccccc4C(=O)NC)ccc23)c1,49,8,0,2,0,4,0,9,18,0,16,11,34,7,2,0,0,3,0,16
COc1cc(Nc2nccc(N3CCC(NC(=O)c4cccc(NC(C)=O)c4)C3)n2)cc(OC)c1OC (stereo not drawn) [GSK1379754],0,7,27,6,40,0,0,0,21,0,0,11,1,0,2,0,20,2,0,0
NS(=O)(=O)c1cccc(-c2ccc3nccc(-c4cccc(S(N)(=O)=O)c4)c3c2)c1 [GW867253],17,0,0,0,0,0,0,0,0,0,13,19,30,0,0,0,13,0,22,0
Nc1nc(-c2ccc3c(N)n[nH]c3c2)cc(N2CCCC2)n1 [GSK2227430],30,3,20,0,25,0,0,0,21,0,0,10,0,0,14,0,1,0,0,0
COC(=O)Nc1nc2cc(Oc3ccc(NC(=O)Nc4cc(F)ccc4F)cc3)ccc2[nH]1.Cl [GW701424],77,27,20,7,4,0,0,20,11,0,0,4,0,0,6,0,0,0,0,20
O=C(NOCC1CC1)c1ccc(F)c(F)c1Nc1ccc(I)cc1Cl,0,0,0,0,0,0,0,0,0,32,0,0,3,0,0,0,12,0,0,0
